Source: PubChem BioAssay (Buhrlage Lab, Dana-Farber Cancer Institute and Novartis Institutes for BioMedical Research (Cambridge, Mass))
Most compounds without a hit are left out; they make up all but 9.6% or so of the library.
USP30 block – inhibitors of human USP30 deubiquitinase; purified USP30, Ub-rhodamine cleavage fluorescence; AID 1645860, 2021; inhibition, % at 25 µM; 47,000 compounds, 5.3% hits; Ubiquitin carboxyl-terminal hydrolase 30 (Homo sapiens), Q70CQ3
USP17 block – inhibitors of human USP17 deubiquitinase | Ubiquitin carboxyl-terminal hydrolase 17-like protein 5 (Homo sapiens), A8MUK1 | AID 1645855, 2021 | inhibition, % at 50 µM | purified USP17, Ub-rhodamine cleavage fluorescence, 3 h | 47,000 compounds, 6.5% hits
Target sequence (A8MUK1 whole entry, looked up): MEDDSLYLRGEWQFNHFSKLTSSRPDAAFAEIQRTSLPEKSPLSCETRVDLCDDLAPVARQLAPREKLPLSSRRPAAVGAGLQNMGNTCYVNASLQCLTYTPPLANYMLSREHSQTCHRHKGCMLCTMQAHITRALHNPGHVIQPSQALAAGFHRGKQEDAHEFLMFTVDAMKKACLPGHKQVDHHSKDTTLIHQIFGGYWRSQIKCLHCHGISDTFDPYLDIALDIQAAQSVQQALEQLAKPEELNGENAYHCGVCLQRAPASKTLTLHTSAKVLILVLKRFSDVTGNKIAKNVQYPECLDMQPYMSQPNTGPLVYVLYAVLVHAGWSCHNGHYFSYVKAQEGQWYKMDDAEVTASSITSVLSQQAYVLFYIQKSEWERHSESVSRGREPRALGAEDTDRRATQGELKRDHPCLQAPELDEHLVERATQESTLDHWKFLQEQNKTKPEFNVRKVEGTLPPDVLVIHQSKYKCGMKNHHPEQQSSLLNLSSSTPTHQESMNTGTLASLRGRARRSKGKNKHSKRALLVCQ
The depositor's hits bear a star; i = inactive; . = no result given. No stated cut-off is given here; in the data, active means inhibition above about 30%; inactive means the rest.

SMILES | USP30 block | USP17 block
CC(=O)c1cccc(NC(=O)c2ccc(S(=O)(=O)N(C)Cc3ccccc3)cc2)c1 | 10.9 | 44.0*
CCCCn1nc(C)c2c(C(=O)N3CCN(Cc4ccccn4)CC3)cc(C)nc21 | -76.6 | -13.2
COC(=O)c1ccccc1NC(=O)[C@H](CCS(C)=O)NC(=O)c1cnc2c(n1)c(=O)n(C)c(=O)n2C (stereo partly drawn) | -54.2 | -2.6
CN1CCN(c2ccc(-c3ccc(Br)cc3)nn2)CC1 | 13.1 | 2.4
COc1cccc(-n2ccn3cc(-c4ccc5c(c4)OCO5)nc3c2=O)c1 | -405.3 | .
COc1ccc(CCn2c(-c3ccc(C)cc3)nc3c(c(=O)c4ccccc4n3C)c2=O)cc1 | -27.8 | -12.7
COc1ccc(NC(=O)c2ccnc(Nc3cccc(OC)c3)c2)cc1 | 7.3 | 32.1*
CCNc1oc(-c2ccc(S(=O)(=O)N3CCCCC3)cc2)nc1C#N | 3.4 | 63.3*
COc1ccc(NC(=O)c2ccc(S(C)(=O)=O)cc2Cl)cc1 | -14.2 | 8.7
Cn1ccnc1CN1CCC2(CC1)CCN(c1ncccn1)CC2 | 9.8 | 5.9
CC(=O)Nc1ccc2nc(NC(=O)C34CC5CC(CC(C5)C3)C4)sc2c1 | 13.5 | 37.2*
Cn1nccc1C(=O)N1CC[C@](O)(c2ccccc2)[C@H](N2CCCC2)C1 | i | -162.4
CCCn1c(=O)c2sccc2n2c(CCC(=O)NCc3ccc4c(c3)OCO4)nnc12 | -11.1 | -0.5
Cc1ccc2cc(CCNC(=O)c3cccc(Br)c3)c(=O)[nH]c2c1 | -0.9 | 67.1*
Cc1ccc(-n2ccc(=O)c(-c3nc(-c4ccccc4F)no3)n2)cc1 | 30.0 | 17.6
COc1cc2c(cc1OC)-c1cc(Oc3ccc4cccnc4c3)nc(=O)n1CC2 | -38.0 | 49.2*
O=C(CCCCn1c(=O)[nH]c2ccccc2c1=O)N1CCN(C2CCCCC2)CC1 | 6.1 | 1.2
CC(C)NC(=O)CN1CCC(O)(c2cccnc2)CC1 | 0.0 | 7.4
CCc1nc2cc(NC(=O)c3cccc(N4CCCC4=O)c3)ccc2n1C | -50.5 | -8.4
Cc1nc(NC(=O)c2coc(NC(=O)c3ccccc3)n2)sc1C | -397.6 | -98.0
COCCN1C(=O)c2ccccc2C(C(=O)N2CCCCC2)C12CCCCC2 (stereo not drawn) | -0.1 | -2.4
COc1ccc(-c2cc(=O)n3[nH]c(-c4ccc(F)cc4)cc3n2)cc1 | -17.7 | -10.9
Cc1ccc(-c2nc3c(s2)CN(C(=O)C2CCC2)CC3)cc1 | 12.9 | 12.5
COc1ccccc1-c1nc(-c2cn(Cc3ccc(C)cc3)nn2)no1 | 30.2* | 8.4
CCOc1ccc(OCC)c(NC(=O)c2ccc(NC(=O)CCS(=O)(=O)c3cccs3)cc2)c1 | 24.6 | 8.8
SMILES | USP30 block | USP17 block
CC(=O)c1cccc(NC(=O)C2(n3cnnn3)CCCCC2)c1 | 5.4 | 0.5
CC1CCN(C(=O)Cn2c(-c3nc(-c4ccccc4)no3)cccc2=O)CC1 | 4.5 | 4.0
COc1ccc(C(=O)NCCn2ccc3ccccc32)cc1 | -58.3 | -23.6
Cc1ccc(Cn2c(=O)c3c(nc4n3CCCN4c3cc(C)cc(C)c3)n(C)c2=O)cc1 | 20.9 | -17.4
Cc1sc(N)nc1-c1ccc(C(C)(C)C)cc1 | -11.2 | -7.6
O=C(Cn1cnc2c(cnn2-c2ccc(F)cc2)c1=O)Nc1ccc2c(c1)OCCCO2 | 21.7 | 10.4
Cc1ccc2c(COC(=O)c3ccc4ccccc4c3)cc(=O)oc2c1 | -5.4 | -4.2
CNc1nc(C2CCCN2C(=O)c2ccc3c(c2)CCCN3C)nc2c1CN(C(C)=O)CC2 (stereo not drawn) | -159.8 | -52.5
COc1ccc(CNC(=O)c2ccc(-c3nnc(-c4ccccc4)o3)cc2)cc1OC | 41.9* | 25.3
O=C(Nc1cccc(-c2ccc(N3CCCC3)nn2)c1)c1c(F)cccc1F | 2.1 | 31.2*
O=C(Cc1cccc2ccccc12)Nc1nc2ccc(Br)cc2s1 | -4.7 | -21.5
CCc1nc2ccc(C(=O)Nc3nc(-c4ccc5c(c4)CCN5S(=O)(=O)c4ccccc4)c(C)s3)cc2nc1CC | -3.8 | 32.4*
NC(=O)c1ccc(NC(=O)Cc2cc(-c3ccc(F)cc3)on2)cc1 | -41.0 | 39.1*
N#Cc1c2c(c(-c3ccccc3)n3c1nc1ccccc13)CCC2 | -38.4 | 43.1*
Cn1c(=O)c2cc(S(=O)(=O)N3CCc4ccccc4C3)ccc2n(C)c1=O | 12.2 | 20.3
CN(C)c1cnc(-n2cc(NC(=O)c3ccc(C#N)cc3)cn2)nc1 | -17.9 | 29.8
CSc1ccc(CNCc2c(C(=O)O)n(Cc3ccccc3)c3cc(C)ccc23)cc1 | 58.0* | 23.8
Fc1ccc(N=c2scc(-c3ccccc3F)n2CC2CCCO2)cc1 (stereo not drawn) | 3.1 | -2.0
CC(C)(O)[C@H]1O[C@H]2CC[C@@]3(C)[C@@H](CC[C@H]4Cc5c([nH]c6ccccc56)[C@@]43C)C2=CC1=O | -64.7 | -20.2
Cc1nn(-c2ccccc2)c2nc(C3CCN(C(=O)c4n[nH]c5c4CCC5)CC3)ccc12 | 38.0* | 15.3
COc1cccc(OC)c1C(=O)Nc1cccc(-c2ccc(N3CCN(C)CC3)nn2)c1 | -12.5 | 41.4*
O=C(NC(CCc1ccccc1)c1ccc2c(c1)OCCO2)c1ccco1 (stereo not drawn) | -10.3 | 1.9
O=C(NC1CCCC1)c1cn(Cc2ccccc2)nc1-c1cccnc1 | 37.9* | 7.8
CCCC(=O)NC1(c2nc(-c3cccnc3)no2)CCCCC1 | 19.7 | 13.9
COc1ccc(Nc2ncnc3c2c(-c2ccccc2)cn3-c2ccc(F)cc2)cc1Cl | 11.0 | 18.6
SMILES | USP30 block | USP17 block
C[C@@H]1CC[C@]2(C(=O)O)CC[C@]3(C)C(=CCC4[C@@]5(C)CC[C@H](O)C(C)(C)C5CC[C@]43C)C2[C@H]1C (stereo partly drawn) | 34.7* | 4.2
COc1ccccc1CC(=O)N1CCC(Cc2ccccc2)CC1 | 35.9* | 11.5
Cc1nc(N2CCCC2)ncc1-c1cc(=O)[nH]c(N2CCN(Cc3ccccc3)CC2)n1 | 13.6 | 5.7
O=C(O)c1c(CNC2CCCC2)c2ccccc2n1Cc1ccc(F)cc1 | -15.5 | 12.4
Cc1ccc2c(CNCCc3ccccc3C)c(C(=O)O)n(Cc3ccccc3C)c2c1 | -81.7 | -34.6
Cc1ccc(CNC(=O)CCc2csc(NC(=O)c3ccc(=O)[nH]c3)n2)cc1 | 32.7* | -11.4
COc1ccc(NC(=O)CCOc2ccccc2C)cc1S(=O)(=O)Nc1cc(C)ccc1Br | 34.8* | 5.5
CCc1cc2cc3c(cc2nc1SCC(=O)N1CC(=O)Nc2ccccc21)OCO3 | -18.4 | 35.2*
CCn1c(=O)c(CCC(=O)Nc2ccc(C)cc2C)nc2c(C)nn(-c3ccc(C)cc3)c21 | 22.8 | 21.6
Cc1ccnc(NS(=O)(=O)c2ccc(NC(=O)c3ccc(S(=O)(=O)N(C)Cc4ccccc4)cc3)cc2)n1 | -57.0 | .
COc1ccccc1NS(=O)(=O)c1cccc(NS(=O)(=O)c2cc(/C=C/C(=O)O)cc(OC)c2OC)c1 | 11.7 | -1.3
COc1ccccc1NC(=O)c1coc(NC(=O)c2ccccc2)n1 | -14.3 | -11.7
CC(=O)Nc1ccc(S(=O)(=O)Nc2cc(-c3ccccc3)nn2C)cc1 | 1.1 | 1.3
Cc1ccc(CN2C(=O)c3cc4ccccc4n3CC2(C)C(=O)NCc2ccccc2)o1 (stereo not drawn) | 29.8 | 64.4*
COc1ccc(NC(=O)CSc2nnc(-c3ccco3)n2C)cc1OC | 16.0 | 26.9
O=C(Nc1cccc(F)c1)C1CCCN(S(=O)(=O)N2CCOCC2)C1 (stereo not drawn) | 22.2 | 4.4
CCCN1C=NS(=O)(=O)c2cc(C(=O)Nc3ccc(OC)c(Cl)c3)ccc21 | 19.2 | 50.8*
